This note sets out measurements from PubChem BioAssay (EPA / NIEHS).

Inconclusive results are not listed. Activity calls are given as the source filed them. How the source made its calls: active means hit-call score of the fitted dose curve at least 0.9, where 1 is the maximum; inconclusive means response in the unintended direction; inactive means score below 0.9.

Sequence of Cellular tumor antigen p53 (Homo sapiens) (P04637 whole entry, looked up): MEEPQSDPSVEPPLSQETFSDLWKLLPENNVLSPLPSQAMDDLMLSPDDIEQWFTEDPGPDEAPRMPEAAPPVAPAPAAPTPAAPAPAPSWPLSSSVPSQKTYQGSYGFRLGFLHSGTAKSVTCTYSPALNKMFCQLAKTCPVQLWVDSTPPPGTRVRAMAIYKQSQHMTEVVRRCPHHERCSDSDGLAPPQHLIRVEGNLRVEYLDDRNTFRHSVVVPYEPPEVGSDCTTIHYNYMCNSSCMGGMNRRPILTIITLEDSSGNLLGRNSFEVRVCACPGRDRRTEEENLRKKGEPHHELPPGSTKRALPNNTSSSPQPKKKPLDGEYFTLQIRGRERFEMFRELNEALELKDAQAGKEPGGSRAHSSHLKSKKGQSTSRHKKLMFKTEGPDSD

The first test addresses Cellular tumor antigen p53 (Homo sapiens) (UniProt P04637). Kind of test: TOX21_p53_BLA_p5_ratio: Tox21 HCT-116 p53 Agonism Beta-lactamase Assay, Ratio, Phase 5 (AID 2283599). The gist of the method: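 Beta-lactamase reporter ratio (blue 460 nm over green 530 nm, 405 nm excitation) after 2 h CCF4-AM loading, in HCT-116 cells exposed 16 h at 37 C to compounds pinned at 217-fold dilution. Increases relative to DMSO baseline scored.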
With `CON=C(C(=O)N[C@@H]1C(=O)N2C(C(=O)O)=C(COC(N)=O)CS[C@H]12)c1ccco1`, the outcome was inactive.

With `C[C@H]1O[C@@H](n2cc(F)c(=O)[nH]c2=O)[C@H](O)[C@@H]1O`, the AC50 was 24.4 µM (active).

On to `O=C(O)c1cc(=O)c2c3nc4ccccc4oc-3cc(=O)c2[nH]1`, for which the outcome was inactive.

For the molecule `CO[C@@]12[C@H](COC(N)=O)C3=C(C(=O)C(C)=C(N)C3=O)N1C[C@@H]1N[C@@H]12`, the AC50 is 6.3 µM (active).

Turning to `CCN(CC)CCOc1ccc(-c2nc3cc(Cl)ccc3s2)cc1`, the outcome was inactive.

For `Cc1c(Cl)cccc1Nc1ccccc1C(=O)O`, the AC50 is 21.6 µM (active).

`CO[C@H]1/C=C/O[C@@]2(C)Oc3c(C)c(O)c4c(O)c(cc(O)c4c3C2=O)NC(=O)/C(C)=C\C=C\[C@H](C)[C@H](O)[C@@H](C)[C@@H](O)[C@@H](C)[C@H](OC(C)=O)[C@@H]1C`: the result was inactive.

As for `COc1ccccc1N1CCN(CC(O)COc2cccc3ccccc23)CC1` (stereo not given), the outcome was inactive.

As to `CN(C)c1nc(N(C)C)nc(N(C)C)n1`, the result was inactive.

For `NC(=O)c1ccccc1C(N)=O`, the half-maximal activity concentration (AC50) is 73.1 µM (active).

Regarding `OC[C@@H](O)[C@@H](O[C@@H]1O[C@H](CO)[C@H](O)[C@H](O)[C@H]1O)[C@H](O)[C@@H](O)CO`, the result was inactive.

For `NCCS`, the result was inactive.

Consider `CCCCCCCCCCCCCCC(=O)O`, for which the result was inactive.

Consider `CCCCCCCCCCCCCCCCCC(=O)OC[C@@H](O)[C@H]1OC[C@H](O)[C@H]1O`, for which the result was inactive.

For `Cc1ccc2nc(N)[nH]c(=O)c2c1Sc1ccncc1`, the result was inactive.

For the molecule `COc1cccc2c1[C@@H]1CN(CCCCn3c(=O)[nH]c4c(sc5ncc(-c6ccccc6)nc54)c3=O)C[C@@H]1CO2`, the outcome was inactive.

For the molecule `CCOC(=O)C=CC(=O)O`, the outcome was inactive.

Take `O=C(Nc1ccc(Br)cc1)c1cc(Br)c(Br)s1`: the AC50 was 19.9 µM (active).

Consider `CCC(C)(C)c1ccc(CC(C)CN2C[C@@H](C)O[C@@H](C)C2)cc1` (stereo not given in full), for which the outcome was inactive.

With `O=C(O)COC(=O)Cc1ccccc1Nc1c(Cl)cccc1Cl`, the outcome was inactive.

`C=CC(=O)O`: the result was inactive.

Turning to `CCC(C)n1ncn(-c2ccc(N3CCN(c4ccc(OC[C@H]5CO[C@](Cn6cncn6)(c6ccc(Cl)cc6Cl)O5)cc4)CC3)cc2)c1=O` (stereo not given in full), the outcome was inactive.

Consider `NCCCC[C@H](NC(=O)[C@@H]1CCCN1C(=O)[C@@H]1CSSC[C@H](N)C(=O)N[C@@H](Cc2ccc(O)cc2)C(=O)N[C@@H](Cc2ccccc2)C(=O)N[C@@H](CCC(N)=O)C(=O)N[C@@H](CC(N)=O)C(=O)N1)C(=O)NCC(N)=O`, for which the outcome was inactive.

Turning to `C=C1/C(=C\C=C2/CCC[C@]3(C)[C@@H]([C@H](C)CCCC(C)(C)O)CC[C@@H]23)C[C@@H](O)C[C@@H]1O`, the half-maximal activity concentration (AC50) is 27 µM (active).

Regarding `C=CCNC1=C2C[C@@H](C)C[C@H](OC)[C@H](O)[C@@H](C)/C=C(\C)[C@H](OC(N)=O)[C@@H](OC)/C=C\C=C(/C)C(=O)NC(=CC1=O)C2=O`, the AC50 was 0.183 µM (active).

`O[C@@H](CNC[C@H](O)[C@H]1CCc2cc(F)ccc2O1)[C@@H]1CCc2cc(F)ccc2O1`: the AC50 is 37.1 µM (active).

In the case of `O=C(O)c1ccc(Cl)c(Cl)c1`, the outcome was inactive.

`Cc1ccc(S(=O)(=O)NC(=O)NN2CC3CCCC3C2)cc1` (stereo not given): the result was inactive.

On to `Cn1cnc2c(F)c(Nc3ccc(Br)cc3Cl)c(C(=O)NOCCO)cc21`, for which the outcome was inactive.

Consider `CC1=CC(C)(C)Nc2ccccc21`, for which the outcome was inactive.

`COc1cccc2c1C(=O)c1c(O)c3c(c(O)c1C2=O)C[C@@](O)(C(=O)CO)C[C@@H]3O[C@H]1C[C@H](N)[C@H](O[C@@H]2CCCCO2)[C@H](C)O1`: the concentration at half-maximal activity (AC50) is 7.29 µM (active).

With `CC(C)COC(=O)COc1cc(Cl)c(Cl)cc1Cl`, the result was inactive.

Regarding `CCCCNc1cc(C(=O)O)cc(S(N)(=O)=O)c1Oc1ccccc1`, the outcome was inactive.

For `Oc1ccc(Cl)c2cccnc12`, the outcome was inactive.

Take `Cc1cc(-c2ccc(N=Nc3cc(S(=O)(=O)O)c4ccccc4c3N)c(C)c2)ccc1N=Nc1cc(S(=O)(=O)O)c2ccccc2c1N`: the result was inactive.

Take `CC1(C)C[C@@H]1C(=O)N/C(=C\CCCCSC[C@H](N)C(=O)O)C(=O)O`: the result was inactive.

For the molecule `O[C@@H]([C@H](O)[C@H](O)CBr)[C@H](O)CBr`, the result was inactive.

For `Cc1cc(O)c(C(C)C)cc1Cl`, the outcome was inactive.

As for `Cc1cc(O)c2c(c1)O[C@@]1(C)CC[C@H]3C(C)(C)CCCC34CO[C@@H]2[C@H]41` (stereo not given in full), the AC50 was 30.6 µM (active).

As to `CN1[C@@H]2CC[C@H]1CC(OC(=O)C(O)c1ccccc1)C2` (stereo not given in full), the result was inactive.

Tested on in a further test: not listed separately
Kind of test: TOX21_p53_BLA_p5_viability: Viability Assessment in the Tox21 HCT-116 p53 Agonism Beta-lactamase Assay, Phase 5 (AID 2283600). The gist of the method:
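HCT-116 p53 beta-lactamase reporter cells, 4000/well, were exposed to compound (pin transfer, 217-fold dilution) for 16 hours at 37C. Cellular ATP was read by CellTiter-Glo luminescence after 30 min at room temperature.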
For `CON=C(C(=O)N[C@@H]1C(=O)N2C(C(=O)O)=C(COC(N)=O)CS[C@H]12)c1ccco1`, the result was inactive.

Consider `C[C@H]1O[C@@H](n2cc(F)c(=O)[nH]c2=O)[C@H](O)[C@@H]1O`, for which the molecule was called inactive.

Take `O=C(O)c1cc(=O)c2c3nc4ccccc4oc-3cc(=O)c2[nH]1`: the molecule was classed as inactive.

`CO[C@@]12[C@H](COC(N)=O)C3=C(C(=O)C(C)=C(N)C3=O)N1C[C@@H]1N[C@@H]12`: the AC50 was 34.4 µM (active).

As for `CCN(CC)CCOc1ccc(-c2nc3cc(Cl)ccc3s2)cc1`, the call was inactive.

On to `Cc1c(Cl)cccc1Nc1ccccc1C(=O)O`, for which the call was inactive.

Regarding `CO[C@H]1/C=C/O[C@@]2(C)Oc3c(C)c(O)c4c(O)c(cc(O)c4c3C2=O)NC(=O)/C(C)=C\C=C\[C@H](C)[C@H](O)[C@@H](C)[C@@H](O)[C@@H](C)[C@H](OC(C)=O)[C@@H]1C`, the molecule was called inactive.

On to `COc1ccccc1N1CCN(CC(O)COc2cccc3ccccc23)CC1` (stereo not given), for which the molecule was classed as inactive.

In the case of `CN(C)c1nc(N(C)C)nc(N(C)C)n1`, the molecule was called inactive.

Regarding `NC(=O)c1ccccc1C(N)=O`, the molecule was called inactive.

Regarding `OC[C@@H](O)[C@@H](O[C@@H]1O[C@H](CO)[C@H](O)[C@H](O)[C@H]1O)[C@H](O)[C@@H](O)CO`, the molecule was called inactive.

Regarding `NCCS`, the molecule was called inactive.

On to `CCCCCCCCCCCCCCC(=O)O`, for which the molecule was classed as inactive.

For the molecule `CCCCCCCCCCCCCCCCCC(=O)OC[C@@H](O)[C@H]1OC[C@H](O)[C@H]1O`, the molecule was called inactive.

For `Cc1ccc2nc(N)[nH]c(=O)c2c1Sc1ccncc1`, the molecule was classed as inactive.

For `COc1cccc2c1[C@@H]1CN(CCCCn3c(=O)[nH]c4c(sc5ncc(-c6ccccc6)nc54)c3=O)C[C@@H]1CO2`, the molecule was classed as inactive.

Turning to `CCOC(=O)C=CC(=O)O`, the outcome was inactive.

Consider `O=C(Nc1ccc(Br)cc1)c1cc(Br)c(Br)s1`, for which the call was inactive.

Turning to `CCC(C)(C)c1ccc(CC(C)CN2C[C@@H](C)O[C@@H](C)C2)cc1` (stereo not given in full), the result was inactive.

Take `O=C(O)COC(=O)Cc1ccccc1Nc1c(Cl)cccc1Cl`: the molecule was called inactive.

Regarding `C=CC(=O)O`, the molecule was called inactive.

With `CCC(C)n1ncn(-c2ccc(N3CCN(c4ccc(OC[C@H]5CO[C@](Cn6cncn6)(c6ccc(Cl)cc6Cl)O5)cc4)CC3)cc2)c1=O` (stereo not given in full), the molecule was called inactive.

For `NCCCC[C@H](NC(=O)[C@@H]1CCCN1C(=O)[C@@H]1CSSC[C@H](N)C(=O)N[C@@H](Cc2ccc(O)cc2)C(=O)N[C@@H](Cc2ccccc2)C(=O)N[C@@H](CCC(N)=O)C(=O)N[C@@H](CC(N)=O)C(=O)N1)C(=O)NCC(N)=O`, the call was inactive.

For the molecule `C=C1/C(=C\C=C2/CCC[C@]3(C)[C@@H]([C@H](C)CCCC(C)(C)O)CC[C@@H]23)C[C@@H](O)C[C@@H]1O`, the AC50 was 21 µM (active).

Take `C=CCNC1=C2C[C@@H](C)C[C@H](OC)[C@H](O)[C@@H](C)/C=C(\C)[C@H](OC(N)=O)[C@@H](OC)/C=C\C=C(/C)C(=O)NC(=CC1=O)C2=O`: the molecule was called inactive.

With `O[C@@H](CNC[C@H](O)[C@H]1CCc2cc(F)ccc2O1)[C@@H]1CCc2cc(F)ccc2O1`, the AC50 is 43.1 µM (active).

For the molecule `O=C(O)c1ccc(Cl)c(Cl)c1`, the molecule was classed as inactive.

Consider `Cc1ccc(S(=O)(=O)NC(=O)NN2CC3CCCC3C2)cc1` (stereo not given), for which the molecule was classed as inactive.

Consider `Cn1cnc2c(F)c(Nc3ccc(Br)cc3Cl)c(C(=O)NOCCO)cc21`, for which the molecule was called inactive.

On to `CC1=CC(C)(C)Nc2ccccc21`, for which the call was inactive.

Turning to `COc1cccc2c1C(=O)c1c(O)c3c(c(O)c1C2=O)C[C@@](O)(C(=O)CO)C[C@@H]3O[C@H]1C[C@H](N)[C@H](O[C@@H]2CCCCO2)[C@H](C)O1`, the result was inactive.

As to `CC(C)COC(=O)COc1cc(Cl)c(Cl)cc1Cl`, the molecule was called inactive.

`CCCCNc1cc(C(=O)O)cc(S(N)(=O)=O)c1Oc1ccccc1`: the result was inactive.

Turning to `Oc1ccc(Cl)c2cccnc12`, the molecule was classed as inactive.

Regarding `Cc1cc(-c2ccc(N=Nc3cc(S(=O)(=O)O)c4ccccc4c3N)c(C)c2)ccc1N=Nc1cc(S(=O)(=O)O)c2ccccc2c1N`, the call was inactive.

For the molecule `CC1(C)C[C@@H]1C(=O)N/C(=C\CCCCSC[C@H](N)C(=O)O)C(=O)O`, the outcome was inactive.

Turning to `O[C@@H]([C@H](O)[C@H](O)CBr)[C@H](O)CBr`, the result was inactive.

In the case of `Cc1cc(O)c(C(C)C)cc1Cl`, the outcome was inactive.

`Cc1cc(O)c2c(c1)O[C@@]1(C)CC[C@H]3C(C)(C)CCCC34CO[C@@H]2[C@H]41` (stereo not given in full): the AC50 is 20.8 µM (active).

`CN1[C@@H]2CC[C@H]1CC(OC(=O)C(O)c1ccccc1)C2` (stereo not given in full): the outcome was inactive.

In general, AC50 refers to the concentration at which the activity in the assay is half-maximal.
